PubChem BioAssay AID1259336 (Sattelle Laboratory, UCL Respiratory, Division of Medicine, …, 2017)
Active and inactive are the calls of the source. Rule as the data show it: active = log2 fold change growth below about -1.8; inactive = the rest.

assay: anthelmintic activity against nematode growth – whole organism, log2 fold change (AID 1259336);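 also: growth scored by imaging after five days at 20 °C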; conditions: C. elegans growth, anthelmintic screen; stronger effect = lower value

log2 fold change growth, inactive:
CS(=O)(=O)N1CCC(Cn2nc(Cc3cccc4ccccc34)c3c(N)ncnc32)CC1 -0.695, COC[C@H](C)NC(=O)CSc1ncnc2sc(-c3ccccc3)cc12 -0.053, Nc1ncnc2c1ncn2[C@@H]1O[C@H](COS(=O)(=O)NC(=O)c2ccccc2O)[C@@H](O)[C@H]1O 0.353, CC(C)(C)n1nc(-c2ccccc2)c2c(N)ncnc21 -0.162, COc1ccccc1CNC(=O)c1cc(C2CC2)nc2c1cnn2C(C)C -0.297, CCN(CC)C(=O)N1CCN(C)CC1 0.355, CC(=O)Nc1ccc(-c2noc(C[C@H]3CCCN(Cc4cccc(F)c4C)C3)n2)cc1 0.251, CN1CCC(NCc2cccc(-c3ccc(S(=O)(=O)NCc4ccccc4)cc3)c2)CC1 0.364, CCOC(=O)NC(=O)c1ccsc1NC(=O)c1nc2ccccc2s1 -3.88, FC(F)(F)c1cnc(Sc2nnc(-c3ccncc3)o2)c(Cl)c1 -0.0782, COc1ccc2nc(C)cc(OCC(=O)Nc3ccccc3OC)c2c1 0.165, COc1cccc(-c2nc3c(N4CCCC4)cccc3n2C[C@H]2CCCN2)n1 0.434, CC(C)(C)n1nc(Cc2cccc3ccccc23)c2c(N)ncnc21 -0.527, O=C(NC1CC1)c1ccc(CSCc2ccccc2Cl)o1 0.276, COc1ccc(C2=NCCN2)cc1-c1cn(-c2cccc(C3=NCCN3)c2)nn1 0.077, CN1CCN(S(=O)(=O)c2ccc(-c3ccc4c(Nc5ncc(Cl)cn5)ccnc4c3)cc2)CC1 0.346, COc1ccc(S(=O)(=O)Nc2ccc(CN3CCN(C(=O)c4cccc(C#N)c4)CC3)cc2)cc1 0.00585, CCOc1ccccc1N[C@@H](C)C(=O)Nc1cc(C(F)(F)F)ccc1N1CCOCC1 -1.5, Clc1cccc([C@H](c2ccc(CN3CCNCC3)cc2)n2ccnc2)c1 -0.356, c1coc(CNc2nc(N3CCCCC3)nc3ccccc23)c1 -0.141, CC(=O)N(CCN(C(=O)c1ccc(F)cc1)c1ccccc1)c1ccccc1 0.382, c1cncc(NCc2ccc(-c3cc4ccncc4cc3OC3CCNCC3)s2)c1 0.376, OCc1ccc(-c2cncc(Nc3cccc(Cl)c3)c2)cc1 -0.873, N[C@@H](CC(=O)c1ccc(Cl)cc1Cl)C(Cl)(Cl)Cl -0.444, Cc1cc(C(=O)Nc2cnn(Cc3ccc(Cl)cc3Cl)c2)no1 0.545, O=C1N(Cc2cc3ccccc3s2)C[C@H]2CN(Cc3ccccc3)CCN12 -0.864, O=C(Nc1ccccc1)c1ccc(-c2cc3ccncc3cc2OC2CCNCC2)s1 -0.0844, O=C(NCCN1CCCC1)c1cc(NCCN2CCOCC2)nc2ccc(Cl)cc12 0.29, CCCNC(=O)N1CCC2(CC1)CC(=O)c1cc(C)ccc1O2 -0.181, CC(C)=CCC/C(C)=C\CNCCNC1C2CC3CC(C2)CC1C3 (stereo not drawn) 0.423, CCOc1ccccc1C(=O)Nc1cccc(-c2nc3ncccn3c2C)c1 -0.256, CS(=O)(=O)c1cccc(-c2cnc3[nH]cc(-c4ccc(CCC(=O)O)cc4)c3c2)c1 0.172, COc1ccc(-c2cnc3ccc(N4CCCC4)nn23)cc1OC -0.625, CCn1ncc2c(NC3CCOCC3)c(CNC(=O)c3ccnn3C)c(C)nc21 -0.407, N=C(N)c1ccc(-c2cc(-c3ccccc3)on2)cc1 0.247, N#Cc1nc(-c2ccccc2F)oc1NCCc1ccccc1 -0.468, CC(=O)NC[C@@H]1CN(c2ccc(N3CCOCC3)c(F)c2)C(=O)O1 -0.257, Cc1cc(NCC(C)C)c2[nH]nc(-c3ccccc3)c2n1 0.0984
